Reference: PubChem BioAssay (Tox21)
Records with an inconclusive call do not appear. Where a call stands in place of a potency, no number is given. Calls of active or inactive are those of the source. Unless noted, the call rests on the fitted dose curve.

The compounds below were run against D(2) dopamine receptor (Homo sapiens) (UniProt P14416) (assay: Dopamine D2 receptor (DRD2) small molecule agonists, cell-based qHTS assay (AID 1963594; further: nearly all actives have a fitted effect of over 35% in size)). Conditions: HEK293-DRD2 cAMP HTRF, agonist mode, 30 min; series mostly up to 92.4 µM.
Sequence of D(2) dopamine receptor (Homo sapiens) (P14416 whole entry, looked up): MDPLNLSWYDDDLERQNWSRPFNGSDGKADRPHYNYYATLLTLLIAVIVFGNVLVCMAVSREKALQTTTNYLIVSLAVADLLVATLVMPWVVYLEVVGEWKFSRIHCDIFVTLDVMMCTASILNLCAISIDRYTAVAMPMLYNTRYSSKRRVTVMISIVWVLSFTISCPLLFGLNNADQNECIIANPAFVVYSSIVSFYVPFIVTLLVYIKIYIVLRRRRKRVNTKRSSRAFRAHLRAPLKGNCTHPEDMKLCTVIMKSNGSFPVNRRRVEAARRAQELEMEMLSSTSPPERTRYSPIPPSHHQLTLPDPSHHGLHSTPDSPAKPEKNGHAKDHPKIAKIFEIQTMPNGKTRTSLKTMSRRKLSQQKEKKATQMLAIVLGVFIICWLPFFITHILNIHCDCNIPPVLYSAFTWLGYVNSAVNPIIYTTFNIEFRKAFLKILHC
Method in brief: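 cAMP accumulation in DRD2-HEK293 cells measured by HTRF after 1 h detection; compounds added 10 min before NKH477 (200nM […]) forskolin-analogue stimulation, 30 min at room temperature, with Ro20-1724 present at 0.1 mM final.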
`C=CCSSCC=C` was tested, and the Potency was “inactive”. With `N#Cc1ccc(Cl)cc1` the Potency was “inactive”. In the case of `C=CCc1cc(OC)c2c(c1)OCO2`, the Potency is reported as “inactive”. In the case of `c1ccc(NNc2ccccc2)cc1`, the Potency is reported as “inactive”. `O=c1[nH]c2ccccc2n1C1CCN(CCCC(c2ccc(F)cc2)c2ccc(F)cc2)CC1` was tested, and the Potency was “inactive”. `CCCCCCCCCCn1cc[n+](C)c1` was tested, and the Potency was “inactive”. For `OCCSSCCO`, the Potency was “inactive”. For `CCN`, the Potency was “inactive”. In the case of `N#Cc1ccc(O)cc1`, the Potency is reported as “inactive”. In the case of `NCCOS(=O)(=O)O`, the Potency is reported as “inactive”. With `O=NN(c1ccccc1)c1ccccc1` the Potency was “inactive”. With `COC(=O)Nc1cccc(OC(=O)Nc2cccc(C)c2)c1` the Potency was “inactive”. For `O=S1OCC2C(CO1)C1(Cl)C(Cl)=C(Cl)C2(Cl)C1(Cl)Cl` (configuration not stated), the Potency was “inactive”. `ClC1=C(Cl)C2(Cl)C3C(Cl)C(Cl)CC3C1(Cl)C2(Cl)Cl` (configuration not stated) was tested, and the Potency was “inactive”. `ClC(Cl)(Cl)Br` was tested, and the Potency was “inactive”. In the case of `CCN(CC)Cc1nccn1-c1ccc([N+](=O)[O-])cc1C(=O)c1ccccc1Cl`, the Potency is reported as “inactive”. With `CCCCCCCCSC(=O)Oc1cc(Cl)nnc1-c1ccccc1` the Potency was “inactive”. With `Cc1ccc(N)cc1N` the Potency was “inactive”. With `[O-][Cl+]O` the Potency was “inactive”. In the case of `OCCOc1ccccc1`, the Potency is reported as “inactive”. In the case of `O=C(CCN1CC1)OCC(CO)(COC(=O)CCN1CC1)COC(=O)CCN1CC1`, the Potency is reported as “inactive”. `CC(C)(C)C(O)(CCc1ccc(Cl)cc1)Cn1cncn1` (configuration not stated) was tested, and the Potency was “inactive”. For `N#CC(c1ccccc1)c1ccccc1`, the Potency was “inactive”. `CCN(CC)C(=O)C(C)Oc1cccc2ccccc12` (configuration not stated) was tested, and the Potency was “inactive”. In the case of `CN(C)CCC#N`, the Potency is reported as “inactive”. In the case of `CCN(CCO)CCO`, the Potency is reported as “inactive”. `O=C(NCO)NCO` was tested, and the Potency was “inactive”. In the case of `Nc1c(Br)cc([N+](=O)[O-])cc1[N+](=O)[O-]`, the Potency is reported as “inactive”. With `Cc1cccc(N)c1N` the Potency was “inactive”.

What follows are compounds tested against D(2) dopamine receptor (Homo sapiens) (UniProt P14416) (assay: Dopamine D2 receptor (DRD2) small molecule antagonists, cell-based qHTS assay (AID 1963595; active means well fitted inhibition curve with a large enough effect in the signal ratio in the repeat runs, with a control signal flat; the % refers to the signal ratio)). Conditions: HEK293-DRD2 cAMP HTRF antagonist mode; series mostly up to 92.4 µM.
Method in brief: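 HTRF cAMP read-out at 665 and 620 nm emission (340 nm excitation). Antagonist mode: compounds were tested against 12 nM quinpirole in DRD2-HEK293 cells, with 200 nM NKH477 raising cAMP and 0.1 mM Ro20-1724 blocking its breakdown.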
`N#CCCO` was tested, and the Potency was “inactive”. In the case of `C=CCSSCC=C`, the Potency is reported as “inactive”. `N#Cc1ccc(Cl)cc1` was tested, and the Potency was “inactive”. For `C=CCc1cc(OC)c2c(c1)OCO2`, the Potency was “inactive”. In the case of `c1ccc(-c2cccc(-c3ccccc3)c2)cc1`, the Potency is reported as “inactive”. With `c1ccc(NNc2ccccc2)cc1` the Potency was “inactive”. For `CCCCCCCCCCn1cc[n+](C)c1`, the Potency was “inactive”. In the case of `OCCSSCCO`, the Potency is reported as “inactive”. With `CCN` the Potency was “inactive”. In the case of `N#Cc1ccc(O)cc1`, the Potency is reported as “inactive”. With `NCCOS(=O)(=O)O` the Potency was “inactive”. With `O=NN(c1ccccc1)c1ccccc1` the Potency was “inactive”. In the case of `CC(Br)C(=O)O` (configuration not stated), the Potency is reported as “inactive”. `ClC(Cl)(Cl)Br` was tested, and the Potency was “inactive”. With `CCN(CC)Cc1nccn1-c1ccc([N+](=O)[O-])cc1C(=O)c1ccccc1Cl` the Potency was “inactive”. With `Cl/C=C/CCl` the Potency was “inactive”. In the case of `CCCCCCCCSC(=O)Oc1cc(Cl)nnc1-c1ccccc1`, the Potency is reported as “inactive”. For `Cc1ccc(N)cc1N`, the Potency was “inactive”. For `[O-][Cl+]O`, the Potency was “inactive”. `OCCOc1ccccc1` was tested, and the Potency was “inactive”. For `O=C(CCN1CC1)OCC(CO)(COC(=O)CCN1CC1)COC(=O)CCN1CC1`, the Potency was “inactive”. For `CC(C)(C)C(O)(CCc1ccc(Cl)cc1)Cn1cncn1` (configuration not stated), the Potency was “inactive”. `CC1COC2(c3ccccc3Cl)c3cc(Cl)ccc3NC(=O)CN12` (configuration not stated) was tested, and the Potency was “inactive”. For `CC(C)(C)OOC(C)(C)CCC(C)(C)OOC(C)(C)C`, the Potency was “inactive”. With `N#CC(c1ccccc1)c1ccccc1` the Potency was “inactive”. For `O=C(Cl)OCCOCCOC(=O)Cl`, the Potency was “inactive”. With `CCN(CC)C(=O)C(C)Oc1cccc2ccccc12` (configuration not stated) the Potency was “inactive”. In the case of `CN(C)CCC#N`, the Potency is reported as “inactive”. For `CCN(CCO)CCO`, the Potency was “inactive”. For `O=C(NCO)NCO`, the Potency was “inactive”. With `Nc1c(Br)cc([N+](=O)[O-])cc1[N+](=O)[O-]` the Potency was “inactive”. For `Cc1cccc(N)c1N`, the Potency was “inactive”. For `CC(C)C(=O)OCC(C)(C)C(OC(=O)C(C)C)C(C)C` (configuration not stated), the Potency was “inactive”.
